For ten compounds, z-score and composite z-score results are on record in PubChem BioAssay.

Test [1] can be described thus: HepG2 liver cancer cell viability effects, profiling panel, resazurin fluorescence, 24 h, PK04 Diversity Set (AID 1172). The following applies: higher = more signal.
Test [2] is described as follows: basal S. cerevisiae growth modulation, no modifier, primary screen, OD600, strain BY4716, 24 h, basal condition (AID 1173). The following applies: OD600, 24 h, higher = more signal, called active from +8 up or from −8 down.
Test [3] in a line: MM1S myeloma cell viability, profiling panel, resazurin fluorescence, basal, 24 h, PK04 Diversity Set (AID 1174). The following applies: higher = more signal, called active from +8 up or from −8 down. In general terms: Resazurin is reduced to fluorescent resorufin, in cell work by metabolically active cells.
Test [4] concerns the target Dihydroorotate dehydrogenase (quinone), mitochondrial (Plasmodium falciparum (isolate 3D7)) (UniProt Q08210). The test is described as follows: PfDHODH enzyme inhibitors, primary screen, biochemical, C-terminal His tag, absorbance 600 nm (AID 1175).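 Note: recombinant parasite enzyme with a five histidine tag at its C terminus.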 To be noted: DCIP absorbance 600 nm, higher = more signal, called active from +8 up or from −8 down.
A short description of test [5]: P. aeruginosa biofilm formation inhibitors, primary screen, strain PAO1, LB-PBS medium, absorbance 600 nm (AID 1176). The following applies: P. aeruginosa PAO1 growth/biofilm, A600, 12 h; higher = more signal.
The nature of test [6]: S. cerevisiae RM11-1a growth modifiers, primary screen, strain RM11-1a, OD600, basal, 24 h (AID 1177).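 Note: cultures grown under basal conditions with no added stressor.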 The following applies: OD600, 24 h, higher = more signal, called active from +8 up or from −8 down.
The nature of test [7]: E. coli acrAB mutant growth effects, primary screen, E. coli filamentation inducers, strain DRC39, OD650, 24 h (AID 1178).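 Note: growth measured as culture turbidity by optical density at 650 nm.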 To be noted: higher = more signal, called active from +8 up or from −8 down.
The nature of test [8]: E. coli acrAB mutant growth effects, primary screen, E. coli filamentation inducers, strain DRC39, OD650, 48 h (AID 1179).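 Note: screen aims at cell division blockers that make cells filament.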 To be noted: E. coli DRC39 delta-acrAB growth, higher = more signal, called active from +8 up or from −8 down.
Test [9] in a line: RPMI8226 myeloma cell viability, profiling panel, resazurin fluorescence, basal, 24 h, PK04 Diversity Set (AID 1180).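 Note: RPMI8826 multiple myeloma cell line at 5000 cells per well.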 The following applies: higher = more signal.
In test [10] the target is E3 ubiquitin-protein ligase XIAP (Homo sapiens) (UniProt P98170). Briefly: XIAP binders, primary screen, biophysical, small-molecule microarray, fluorescence 635 nm (AID 1181).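 Note: score merges 667 nm emission and signal to noise over triplicate slides.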 To be noted: small-molecule microarray binding, higher = more signal.
The test system of test [11] is XIP peptide (Xip251-270) binding. Briefly: small-molecule binders of XIP peptide, primary screen, biochemical, small-molecule microarray, fluorescence 635/667 nm, 0.1 µg/mL protein (AID 1182). To be noted: fluorescent protein binding, 635 nm, higher = more signal, called active from +8 up or from −8 down.
The test system of the next test is XIP peptide (Xip251-270). Briefly: small-molecule binders of XIP peptide, primary screen, biochemical, small-molecule microarray, fluorescence 635/667 nm, 0.5 µg/mL protein (AID 1183). To be noted: small-molecule microarray binding, fluorescence 635 nm; higher = more signal.
Test [12] can be described thus: Plasmodium falciparum growth inhibition, primary screen, strain 3D7, DAPI fluorescence, 100 nL (AID 1184).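 Note: parasites grown inside human red blood cells in medium with human serum.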 To be noted: P. falciparum 3D7 growth, 3 d, higher = more signal.
Test [13] has as its target Homeobox protein Hox-A13 (Mus musculus) (UniProt Q62424). Briefly: inhibitors of HoxA13-DNA binding, primary screen, biochemical, fluorescence polarization, labeled oligonucleotide (AID 1185). To be noted: 15 min, higher = more signal, called active from +8 up or from −8 down. Background: In fluorescence polarisation assays a small probe gives low polarisation when free and higher when bound to something large.

A short description of test [14]: inhibitors of hydroxyurea-induced Chk1 phosphorylation, primary screen, imaging, HeLa, phospho-Chk1 antibody, percent positive cells (AID 1186). The following applies: hydroxyurea-induced phospho-Chk1 immunofluorescence imaging, higher = more signal.
Test [15] can be described thus: inhibitors of hydroxyurea-induced Chk1 phosphorylation, primary screen, imaging, HeLa, phospho-Chk1 nuclear intensity (AID 1187). To be noted: hydroxyurea-induced phospho-Chk1 immunofluorescence imaging, higher = more signal.

Calls of active or inactive are those of the source. Unless noted, the rule behind the calls is not given here.

Chain of Dihydroorotate dehydrogenase (quinone), mitochondrial (Plasmodium falciparum (isolate 3D7)) (Q08210 whole entry, looked up): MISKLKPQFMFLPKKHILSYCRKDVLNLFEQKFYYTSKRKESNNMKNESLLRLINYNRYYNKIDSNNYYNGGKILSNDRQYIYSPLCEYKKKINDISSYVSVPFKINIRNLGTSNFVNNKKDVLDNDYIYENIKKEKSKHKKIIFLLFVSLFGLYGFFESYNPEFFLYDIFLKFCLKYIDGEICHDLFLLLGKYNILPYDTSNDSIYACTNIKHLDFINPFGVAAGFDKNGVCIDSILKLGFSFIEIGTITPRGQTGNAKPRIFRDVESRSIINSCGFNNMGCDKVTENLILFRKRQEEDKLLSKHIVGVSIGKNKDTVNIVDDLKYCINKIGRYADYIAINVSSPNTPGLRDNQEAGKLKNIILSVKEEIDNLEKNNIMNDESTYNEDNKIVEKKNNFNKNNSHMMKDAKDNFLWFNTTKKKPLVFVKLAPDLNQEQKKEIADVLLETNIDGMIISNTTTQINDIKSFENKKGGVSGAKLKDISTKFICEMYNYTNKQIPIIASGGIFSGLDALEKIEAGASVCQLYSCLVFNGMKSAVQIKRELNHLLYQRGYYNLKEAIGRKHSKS
Chain of E3 ubiquitin-protein ligase XIAP (Homo sapiens) (P98170 whole entry, looked up): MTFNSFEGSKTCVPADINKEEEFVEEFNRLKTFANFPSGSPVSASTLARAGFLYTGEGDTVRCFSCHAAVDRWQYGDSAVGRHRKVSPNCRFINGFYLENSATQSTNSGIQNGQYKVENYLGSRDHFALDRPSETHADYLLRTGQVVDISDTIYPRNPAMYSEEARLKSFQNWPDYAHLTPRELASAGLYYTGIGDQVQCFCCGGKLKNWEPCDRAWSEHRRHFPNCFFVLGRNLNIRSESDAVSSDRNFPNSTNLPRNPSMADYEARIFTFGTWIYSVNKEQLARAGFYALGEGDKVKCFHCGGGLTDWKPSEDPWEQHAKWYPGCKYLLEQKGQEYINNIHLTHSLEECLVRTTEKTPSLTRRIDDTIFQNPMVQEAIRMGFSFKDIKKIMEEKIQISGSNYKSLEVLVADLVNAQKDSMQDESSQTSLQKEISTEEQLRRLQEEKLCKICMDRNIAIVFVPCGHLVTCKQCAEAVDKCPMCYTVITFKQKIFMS
Chain of Homeobox protein Hox-A13 (Mus musculus) (Q62424 whole entry, looked up): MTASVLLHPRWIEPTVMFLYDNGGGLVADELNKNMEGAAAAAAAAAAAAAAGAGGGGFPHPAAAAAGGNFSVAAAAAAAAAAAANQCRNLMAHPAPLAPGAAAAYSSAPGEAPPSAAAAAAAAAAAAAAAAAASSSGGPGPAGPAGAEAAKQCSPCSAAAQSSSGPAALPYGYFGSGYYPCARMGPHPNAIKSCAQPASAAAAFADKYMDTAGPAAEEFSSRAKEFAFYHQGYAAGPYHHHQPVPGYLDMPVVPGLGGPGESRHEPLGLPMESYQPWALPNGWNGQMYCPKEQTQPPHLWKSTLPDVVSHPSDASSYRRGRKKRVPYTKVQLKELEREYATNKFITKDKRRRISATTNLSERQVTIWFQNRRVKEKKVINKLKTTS

As to `O=C1OCCC=C[C@H]2OC34C=CCN(Cn5nnc6ccccc65)C(=O)[C@H]3N(CCCCCO)C(=O)[C@@H]4C12` (stereo not given in full), the z-score in test [1] was -0.444; in test [2] it was 0.994 (inactive); in test [3], 0.241 (inactive); in test [5], -0.0432 (inactive); in [6], 0.137 (inactive); in test [7], 0.672 (inactive). In addition, the z-score was 0.774 (inactive) in test [8]; 0.618 in [9]; 0.561 in test [12]; -4.63 (inactive) in test [13]; 1.09 (inactive) in [14]; 1.08 (inactive) in test [15]. In addition, the composite z-score in test [4] was -0.951 (inactive); in [10] it was -0.0943; in [11] it was 0.282 (inactive); in the test on XIP peptide (Xip251-270) it was -0.75.

Regarding `CC(C)[Si](C#C[Si](C(C)C)(C(C)C)C(C)C)(O[C@H](C)c1cn(Cc2cccc(Cl)c2)nn1)C(C)C`, the z-score in test [1] is 0.205; in test [2] it was 0.916 (inactive); in test [3] it was 1.77 (inactive); in test [5], 0.444 (inactive); in test [6] it was 0.0575 (inactive); in [7], 2.07 (inactive). Besides, the z-score in [8] is 1.52 (inactive); in test [9] it was 1.68; in test [12] it was 0.293; in [13] it was 0.702 (inactive); in test [14] it was 0.0695 (inactive); in test [15] it was 0.153 (inactive). Moreover, the composite z-score in [4] was 0.621 (inactive); in test [10] it was -0.205; in test [11] it was -0.109 (inactive); in the test on XIP peptide (Xip251-270) it was -0.0612.

`O=c1c2ccc(Br)cc2nc(-c2ccccc2)n1Cc1cccc(O)c1`: the z-score in test [1] was -0.187; in [2], -2.04 (inactive); in [3], -1.1 (inactive); in test [5], 0.186 (inactive); in test [6], 0.159 (inactive); in test [7], 0.362 (inactive). The z-score was 0.39 (inactive) in [8]; -0.0974 in [9]; -0.772 in test [12]; -3.01 (inactive) in [13]; -0.005 (inactive) in test [14]; -0.24 (inactive) in test [15]. The composite z-score in test [4] was 0.515 (inactive); in [10] it was -0.151; in test [11], 0.0521 (inactive); in the test with XIP peptide (Xip251-270), 0.748.

With `COc1ccccc1CN1C(=O)c2ccccc2[C@@]2(Cc3ccccc3N(C3CC3)C2=O)[C@@H]1c1ccc(CO)cc1`, the z-score in test [1] was 0.409; in test [2] it was 0.162 (inactive); in test [3], -0.319 (inactive); in test [5] it was -0.255 (inactive); in [6], -0.522 (inactive); in test [7] it was -0.473 (inactive). Further, the z-score was -0.694 (inactive) in [8]; -0.343 in test [9]; 0.35 in test [12]; -2.14 (inactive) in test [13]; 0.315 (inactive) in [14]; 0.491 (inactive) in test [15]. Besides, the composite z-score is -6.76 (inactive) in test [4], -0.232 in test [10], -0.0699 (inactive) in test [11] and 0.53 in the test on XIP peptide (Xip251-270).

Consider `C=C(CCCC)/C(=C/C[C@H](OC(=O)c1ccncc1)c1ccc(CO)o1)c1cc(C(=O)OC)ccc1OC`, for which the z-score in test [1] is -0.673; in test [2], -0.756 (inactive); in [3] it was -2.13 (inactive); in test [5] it was 0.898 (inactive); in [6], -0.145 (inactive); in test [7], -0.861 (inactive). Also, the z-score in test [8] was -0.528 (inactive); in test [9] it was -0.963; in [12], -0.138; in test [13] it was -5.29 (inactive); in test [14], -0.52 (inactive); in test [15], -1.02 (inactive). The composite z-score in [4] is -3.99 (inactive); in test [10] it was 0.0537; in [11], 0.948 (inactive); with XIP peptide (Xip251-270), 0.71.

For `O=C1c2ccccc2C(=O)C2CC([C@H]3Oc4ccccc4S(=O)(=O)N4CCC[C@@H]34)=CCC12` (stereo not given in full), the z-score in test [1] was 0.0623; in [2], -2.32 (inactive); in test [3], -0.583 (inactive); in [5], -0.246 (inactive); in test [6], -0.841 (inactive); in test [7] it was 1.96 (inactive). In addition, the z-score in [8] is 0.34 (inactive); in test [9] it was 0.183; in [12] it was -1.24; in [13], -1.77 (inactive); in test [14], -0.278 (inactive); in test [15], -0.063 (inactive). The composite z-score in test [4] was 0.0834 (inactive); in [10], 0.0374; in test [11], -0.26 (inactive); with XIP peptide (Xip251-270), -0.267.

With `O=C1OCC=C[C@H]2OC34C=CCN(CCN5CCOCC5)C(=O)[C@H]3N(CCCCCO)C(=O)[C@@H]4[C@@H]12` (stereo not given in full), the z-score in test [1] was -0.267; in test [2], -0.654 (inactive); in test [3] it was -1.12 (inactive); in test [5] it was -0.525 (inactive); in test [6] it was 0.105 (inactive); in test [7], -1.18 (inactive). Further, the z-score in test [8] is -1.37 (inactive); in [9], -0.82; in test [12], -0.285; in test [13], -6.05 (inactive); in [14] it was 0.513 (inactive); in test [15], -0.209 (inactive). Further, the composite z-score in test [4] was 0.31 (inactive); in test [10], 0.11; in test [11], 0.102 (inactive); with XIP peptide (Xip251-270) it was 0.609.

In the case of `C[C@H]1NC(=O)C([C@@H](C)OCc2ccccc2)NC(=O)[C@@]23C(=O)N[C@@H](Cc4ccccc4)C2[C@H](C)[C@@]2(C)O[C@H]2C3/C=C/CC/C=C/CNC1=O` (stereo not given in full), the z-score in test [1] was -1.3; in test [2], -0.782 (inactive); in test [3], 0.737 (inactive); in test [5], -0.766 (inactive); in [6], 0.604 (inactive); in test [7] it was 1.36 (inactive). Also, the z-score in test [8] is 0.336 (inactive); in test [9], 0.189; in test [12] it was -2.74; in test [13] it was -6.35 (inactive); in test [14] it was -0.295 (inactive); in test [15], 0.3 (inactive). The composite z-score in test [4] was 0.855 (inactive); in [10], 0.13; in test [11] it was 0.249 (inactive); with XIP peptide (Xip251-270), -0.764.

Consider `COCCCNC(=O)[C@@H]1c2ccccc2C(=O)N(c2ccc(C)cn2)[C@H]1c1ccc(CO)cc1`, for which the z-score was -1.23 in [1]; 0.357 (inactive) in [2]; 0.507 (inactive) in [3]; 0.242 (inactive) in test [5]; 0.169 (inactive) in test [6]; -0.541 (inactive) in [7]. The z-score was -0.856 (inactive) in [8]; 0.162 in test [9]; -1.38 in test [12]; -0.943 (inactive) in test [13]; -0.106 (inactive) in test [14]; 0.236 (inactive) in [15]. The composite z-score in test [4] was 0.293 (inactive); in [10], -0.195; in test [11] it was -0.0692 (inactive); in the test on XIP peptide (Xip251-270), 0.305.

As for `C=CC[C@]1(C(=O)N(C)C)N=C(c2ccc(OCCCO)cc2)O[C@H]1c1ccccc1`, the z-score was 0.549 in test [1]; -2.54 (inactive) in [2]; 0.911 (inactive) in test [3]; -0.484 (inactive) in [5]; -0.689 (inactive) in [6]; 1.23 (inactive) in [7]. Besides, the z-score in test [8] was 0.771 (inactive); in [9], 0.586; in test [12], -2.08; in test [13] it was -4.25 (inactive); in [14] it was -0.271 (inactive); in test [15] it was 0.109 (inactive). In addition, the composite z-score in test [4] was -0.588 (inactive); in test [10], 0.133; in test [11], 0.39 (inactive); in the test with XIP peptide (Xip251-270), 0.643.
